Vaccinia Venus: vaccinia inhibition (Venus reporter). Potency, µM (series often up to 36.5 µM), for the others: at the top dose activity change, negative = inhibition, usual class: inhibitors. 0.46% of 330,000 active. Vaccinia virus Venus reporter expression, fluorescence; calls by dose curve; tested in A549 cells; note: potency is the fitted concentration of half-maximal effect; nearly all actives have a fitted effect of over 30% in size
MARV entry inh: Marburg virus entry inhibition | Marburg virus pseudotyped entry inhibition, cell reporter | Potency, µM (titrated, usually from 37.8 µM), without a hit: top-dose activity change, negative = inhibition, hits mostly inhibitors | 1.8% of 300,000 active | AID 540276; calls by dose curve; tested in HEK293 cells; note: potency is the fitted concentration of half-maximal effect
Vaccinia mCherry: vaccinia inhibition (mCherry reporter) | Vaccinia virus mCherry reporter infection, fluorescence | Potency, µM (doses to about 36.5 µM), for inactives: at the highest dose activity change, negative = inhibition, most hits filed as inhibitors | 0.63% of 310,000 active; calls by dose curve; tested in A549 cells; note: potency is the fitted concentration of half-maximal effect; nearly all actives have a fitted effect of over 35% in size
HCMV inh: human cytomegalovirus inhibition; HFF cells, HCMV-luciferase reporter, 72 h; stronger effect = lower value; activity change, negative = inhibition, % at 57.5 µM; 4.5% of 410,000 active; AID 1259415; in the data active = activity change below about -60%; inconclusive = no clear call, values can overlap the other calls; inactive = above about -39%
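Steps: HFFs plated, 16 h 37C; compounds added; HCMV-luciferase added to MOI 1 PFU/cell; 72 h 37C; OneGlo reagent, 5 min room temperature; luminescence read, normalized to controls.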
FMDV antiviral: antivirals against foot and mouth disease virus. Potency, µM (top dose mostly 57.9 µM), for inactives: at the top dose activity change, negative = inhibition, most hits filed as inhibitors. FMDV antiviral cell-based qHTS. 1.2% of 410,000 active. AID 1159524; calls by dose curve; tested in HEK293T cells; note: read-out not given here; potency is the fitted concentration of half-maximal effect; nearly all actives have a fitted effect of over 45% in size
Lassa entry inh: Lassa virus entry inhibition. Lassa virus pseudotype entry inhibition, cell reporter. Potency, µM (top dose mostly 37.9 µM), for the others: top-dose activity change, negative = inhibition, hits mostly inhibitors. 1.2% of 300,000 active. AID 540256; calls by dose curve; tested in HEK293 cells; note: potency is the fitted concentration of half-maximal effect; nearly all actives have a fitted effect of over 50% in size
Numbers without * were called inactive; i = inactive; ? = inconclusive; / = no result shown; [ ] = remark or other dose. Shown are actives, neighbours in structure and some others; about 6.5% of the full set was active somewhere. % is set by controls: 0 for no effect and ±100 for the full control effect.

SMILES	Vaccinia Venus	MARV entry inh	Vaccinia mCherry	HCMV inh	FMDV antiviral	Lassa entry inh
O=S(=O)(c1ccccc1)c1nc(Nc2cccc(O)c2)sc1Cl	-26%	?	-30%	-67*	0%	?
COCCn1c(=O)c(-c2ccc(F)cc2)nc2cnc(N(C)C)nc21	/	/	/	/	-2%	/
C[C@H]1CCC/C=C/C2C[C@H](O)CC2[C@H](O)/C=C/C(=O)O1 (stereo not given in full)	?	0.37µM*	?	/	-24%	1.2µM*
CC(=O)OC[C@H]1O[C@H](CC=NOCC[C@@H]2C=C[C@@H](OC(C)=O)[C@@H](COC(C)=O)O2)C=C[C@@H]1OC(C)=O	/	10%[14.2 µM]	/	/	/	/
COC(=O)C1=C(C)N(CC2CC2)C(=NCc2cccc(C(F)(F)F)c2)N[C@H]1c1ccccc1	-25%	/	i	/	?	/
Cc1ccc2nc(-c3ccc(SCC(=O)Nc4nnc(C)s4)nc3)[nH]c2c1	11µM*	?	?	27	36%	?
CC(=O)Nc1ccc(S(=O)(=O)NC(C)C(=O)NCC(c2ccco2)N2CCCCC2)cc1 (stereo not given)	/	/	/	0	0%	/
CN1CCCC(CN(C)C(=O)c2cnn(-c3nccc(-c4ccccc4C(F)(F)F)n3)c2C2CC2)C1 (stereo not given)	-5%	/	0%	/	-13%	/
Cc1ccc(-n2ncc(C(=O)Nc3ccc(Cl)cc3)c2C2CCNCC2)cc1C	?	?	?	-70*	-23%	?
CCC(Oc1nc2ccccc2nc1-c1ccccc1NC(C)=O)C(=O)c1ccccc1 (stereo not given)	-10%	-8%	-14%	0	-15%	18µM*
Cc1ccc(-n2ncc3c(SCC(=O)NNC(=O)C(C)C)ncnc32)cc1	-13%	?	-5%	-27	5%	2%
COc1cc2[nH]c(=O)n(CCCC(=O)NCCc3ccccc3)c(=O)c2cc1OC	-21%	?	-26%	8	-7%	1.4µM*
CN(C(=O)CSc1cc(C(=O)c2nccn2C)c2ccccc2n1)c1ccccc1	-6%	?	-15%	-99*	10%	2%
C[C@H](NC(=O)c1[nH]cnc1C(=O)Nc1cccc(Cl)c1)c1ccccc1	?	/	-19%	?	-2%	/
Cc1nn2c(=O)cc(COC(=O)c3ccc(NC(=O)c4ccc(C(C)(C)C)cc4)cc3)nc2s1	-20%	/	-7%	-38	12%	?
COc1cc(OC)c(NC(=O)C(CC(C)C)N2Cc3ccccc3C2=O)cc1Cl (stereo not given)	-8%	/	i	-65*	8%	-14%[46.1 µM]
COCC(C)n1c(C)cc(C(=O)COC(=O)c2c(C)nn(-c3ccccc3)c2C)c1C (stereo not given)	-27%	?	?	6	-9%	?
O=C(NCc1ccncc1)c1ccc(N2CCCC2)c([N+](=O)[O-])c1	-7%	-6%[46.1 µM]	-15%	-62*	-24%	-7%
COc1ccc(CN2CCC3(CC2)c2ccccc2[C@@H](NC(=O)c2ccco2)[C@@H]3OC)c(O)c1	-3%	/	-17%	/	-6%	/
COC(=O)C1=C(C)N(Cc2ccccc2)C(=NCc2ccc3c(c2)OCO3)NC1CCc1ccccc1 (stereo not given)	/	-12%[14.2 µM]	/	/	/	?
Cc1ccc(Nc2nc3ccccc3[nH]2)nc1	?	?	?	-77*	?	?
CN1/C(=C/C(=O)c2nc(S(C)(=O)=O)ncc2Cl)C(C)(C)c2ccccc21	?	?	28µM*	/	10µM*	16µM*
CC(/C=C/c1ccccc1)=N\Nc1nc(C)cc(C)n1	-12%	0%	-17%	-15	35%	23%
O=C(Nc1ccc(C(=O)N2CCOCC2)cc1)c1cc(-c2cccnc2)nc2ccc(Cl)cc12	-14%	-5%[46.1 µM]	-6%	-69*	?	?
CCN1C(=O)[C@@H]2[C@H]3[C@H](O)[C@H](O)CC(=NOC[C@@H](C)[C@H](OCc4ccccc4)C(C)C)[C@@H]3CC[C@H]2C1=O	/	1%[14.2 µM]	/	/	/	13%[14.3 µM]
CCCCOc1ccc(-c2nc(-c3cccnc3)no2)cc1	-16%	?	/	41	-27%	-2%

Screening data from PubChem.
